This is a sample that favours compounds with a hit; in the whole collection about 27% have one here.
Cav32 inh: inhibitors of human Cav3.2 T-type calcium channel. O95180. Cav3.2-expressing cells, Fluo-4 calcium fluorescence FDSS; active compounds read low. B-score at 10 µM. 100,000 compounds, 4% hits;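 active means single-dose well whose peak fluorescence ratio is a statistical outlier from its plate by either plate-standardised score or position-corrected B-score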
CYP2C19 inhib: human CYP2C19 inhibition. CYP2C19 Supersomes, luciferin-H EGE luminescence, 30 min. P33261. 96,000 compounds, 21% hits. inhibition, % at 5 µM;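 active means CYP2C19 inhibition above a set limit at 5 µM in the primary screen, cut at about 50% in these data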;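 further: plate controls were negative control wells for no effect and 2.5 mM tranylcypromine positive control for full effect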
CYP2C9 inh: inhibitors of human CYP2C9 | P11712 | CYP2C9 Supersomes, luciferin-H conversion, luminescence | inhibition, % at 5 µM | 96,000 compounds, 20% hits | AID 777;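 active means blocking of liver enzyme CYP2C9 beyond about 50% at 5 µM, limit read from the data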
Target sequence (P11712 whole entry, looked up): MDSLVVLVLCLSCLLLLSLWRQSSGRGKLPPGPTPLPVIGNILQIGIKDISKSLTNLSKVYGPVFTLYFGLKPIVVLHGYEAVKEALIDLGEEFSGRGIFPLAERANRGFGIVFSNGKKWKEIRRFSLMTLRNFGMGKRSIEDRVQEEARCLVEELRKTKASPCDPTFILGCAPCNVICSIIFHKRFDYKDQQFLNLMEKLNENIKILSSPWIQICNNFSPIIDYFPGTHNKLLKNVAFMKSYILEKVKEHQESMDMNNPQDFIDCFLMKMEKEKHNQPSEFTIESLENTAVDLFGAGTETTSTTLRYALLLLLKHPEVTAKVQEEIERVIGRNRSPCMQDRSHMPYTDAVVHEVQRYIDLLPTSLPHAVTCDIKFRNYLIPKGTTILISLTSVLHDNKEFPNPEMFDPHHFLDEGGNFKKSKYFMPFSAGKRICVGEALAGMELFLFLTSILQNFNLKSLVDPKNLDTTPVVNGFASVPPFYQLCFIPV
CYP2C19 act: increases human CYP2C19 enzyme activity; 96,000 tested, under 10 active; activation factor at 5 µM; P33261; recombinant CYP2C19, luciferin-H EGE luminescence; active compounds read high; 0 = fully inhibited enzyme, 1 = untreated enzyme;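 active means activation factor of at least 2 at 5 µM in the primary screen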;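 further: 0 = wells with 2.5 mM tranylcypromine and 1 = vehicle-only wells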
CYP2C9 act: CYP2C9 (human) activation; P11712; recombinant CYP2C9, luciferin-H conversion, luminescence; active compounds read high; factor 1 = untreated enzyme, 0 = blocked; activation factor at 5 µM; 96,000 compounds, 1.4% hits; AID 1024;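 active means activation factor of 2 or more for CYP2C9 at a 5 µM dose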;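 further: 0 = sulfaphenazole-blocked wells and 1 = vehicle-only wells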
Active calls of the source: *; . = not tested or not shown.

SMILES | Cav32 inh | CYP2C19 inhib | CYP2C9 inh | CYP2C19 act | CYP2C9 act
Cc1ccc(C)c2c3c([nH]c12)-c1nonc1CC3 | -1.6 | 17 | 5 | 0.8 | 0.9
CCc1ccc(N2CC(C(=O)Nc3cc(C)ccc3F)CC2=O)cc1 (stereo not given) | -0.17 | 86* | 91* | 0.1 | 0.1
CCCC(=O)NC(=S)Nc1ccc(NC(=O)c2cccs2)cc1 | -0.025 | 52* | 85* | 0.5 | 0.2
Cc1ccc2cc(CN(Cc3ccc4c(c3)OCO4)Cc3nnnn3Cc3ccco3)c(=O)[nH]c2c1 | -6.7* | 80* | 84* | 0.2 | 0.2
CN1CCn2c1nc(N1CCOCC1)nc2=O | -0.23 | -4 | 8 | 1 | 0.9
COC(=O)c1[nH]c2c(c1C)C(=O)CCC2 | 0.00042 | -6 | 17 | 1.1 | 0.8
O=C(Cc1cccs1)Nn1c(Cc2cccs2)nc2ccccc2c1=O | 0.61 | 47 | 72* | 0.5 | 0.3
O=C(Cn1cc(CCO)nn1)N1CCNCC1 | 0.63 | . | . | . | .
CC1(C)CC(=O)C2=C(C1)NC(SCC(=O)Nc1ccccc1)=C(C#N)C2c1ccco1 (stereo not given) | -1.1 | 96* | 95* | 0 | 0
COc1cc(C2NC(=O)NC(C)=C2C(=O)OCc2ccc(C)cc2)cc(OC)c1O (stereo not given) | -0.59 | 38 | 23 | 0.6 | 0.8
CCN(CCCNC(=O)COc1cc(=O)n(CC)c2ccccc12)Cc1ccccc1 | 0.1 | 6 | 2 | 0.9 | 1
Cc1sccc1C1C(C#N)=C(N)SC(N)=C1C#N | . | 35 | -38 | 0.7 | 1.4
CC1(C)CC(=O)C(CC2=C(O)CC(C)(C)CC2=O)=C(O)C1 | -0.28 | 86* | 26 | 0.1 | 0.7
CCn1c(O)c(C=NCCN2CCOCC2)sc1=S | 0.09 | 21 | -2 | 0.8 | 1
Cc1ccc(OCCNS(=O)(=O)c2cccs2)cc1 | -0.79 | 100* | 85* | 0 | 0.2
COc1ccc(NC(=O)CN2CCN(CC(=O)Nc3ccccc3F)CC2)cc1OC | 0.72 | 19 | 20 | 0.8 | 0.8
COc1ccc(C2C(C#N)=C(N)OC3=C2C(=O)CCC3)cc1Cn1nc(C)c([N+](=O)[O-])c1C (stereo not given) | 0.7 | 25 | 44 | 0.8 | 0.6
COc1ccc(C(NC(=O)CNC(C)=O)C(=O)Nc2ccc3c(c2)OCCO3)cc1 (stereo not given) | 1.8 | 16 | 5 | 0.8 | 0.9
COc1ccc(CCNS(=O)(=O)c2ccc3c(c2)CC(C)N3C(C)=O)cc1OC (stereo not given) | 0.3 | 25 | 38 | 0.8 | 0.6
COC(=O)c1ccc(NC(=O)CSc2nnc(C(C)NC(=O)c3ccccc3Cl)n2C)cc1 (stereo not given) | 0.99 | -8 | 8 | 1.1 | 0.9
COC(=O)Nc1ccc(OCc2ccccc2)cc1 | -0.11 | 46 | 20 | 0.5 | 0.8
CSc1ccccc1NC(=O)COc1ccccc1Cl | 0.049 | 77* | 59* | 0.2 | 0.4
Cc1nc(CCNC(=O)c2cccs2)cs1 | -1.4 | . | . | . | .
COc1ccc(S(=O)(=O)Nc2ccc(C)cc2)cc1OC | 0.0015 | 97* | 62* | 0 | 0.4
CC1CCCC(C)N1C(=O)COC(=O)c1ccc(O)cc1 (stereo not given) | 1.5 | -16 | 10 | 1.2 | 0.9
SMILES | Cav32 inh | CYP2C19 inhib | CYP2C9 inh | CYP2C19 act | CYP2C9 act
O=S(=O)(c1ccc(F)c(F)c1)N1CCN(Cc2ccc3c(c2)OCO3)CC1 | -1.7 | 19 | 43 | 0.8 | 0.6
COc1ccc(-n2c(N)c(C(=O)NCC3CCCO3)c3nc4ccccc4nc32)c(OC)c1 (stereo not given) | -8* | 27 | 55* | 0.7 | 0.4
COC(=O)c1ccccc1S(=O)(=O)Nc1ccc2cn[nH]c2c1 | -0.23 | 89* | 80* | 0.1 | 0.2
COc1ccc(Br)cc1C(=O)Nc1cccc(NC(=O)c2ccco2)c1 | -2.4 | 88* | 13 | 0.1 | 0.9
COCC(=O)Nc1sc2c(c1C(=O)OC)CCC(C)C2 (stereo not given) | -1.6 | 7 | 29 | 0.9 | 0.7
Cc1nc2cc(-c3cccc(Cl)c3)nn2c(N2CCN(C(=O)c3ccco3)CC2)c1C | . | 73* | 86* | 0.3 | 0.1
CCSc1sccc1C1C(C#N)=C(N)N(c2cccnc2)C2=C1C(=O)CC(C)(C)C2 (stereo not given) | 2.8 | 74* | 60* | 0.3 | 0.4
COc1c(N)c2ccccc2[nH]c1=O | . | 4 | 2 | 1 | 1
Cc1ccc(C2CC(C(F)(F)F)n3nc(C(=O)NCc4ccco4)cc3N2)cc1 (stereo not given) | . | 36 | 5 | 0.6 | 0.9
COc1ccc(CNC(=O)CSc2nnnn2Cc2ccccc2)cc1 | -1.4 | 79* | 73* | 0.2 | 0.3
